Laboratory results published in PubChem BioAssay (Tox21).
Records with an inconclusive call do not appear. The source made the active and inactive calls. The call rests on the fitted dose curve.

Target: Acetylcholinesterase (Homo sapiens) (UniProt P22303)
Assay: Acetylcholinesterase (AChE) small molecule antagonists: fluorescence cell-based qHTS assay (AID 1347398); further: nearly all actives have a fitted effect of over 50% in size
Settings: SH-SY5Y cells; Potency: AChE activity; outcome: AChE activity; series mostly up to 115 µM; activity change, negative = inhibition: at the top concentration
Text: National Center for Advancing Translational Sciences [NCATS]
Division of Preclinical Innovation [DPI]
U.S. Environmental Protection Agency [EPA]
National Institutes of Environmental Health Sciences [NIEHS]
National Toxicology Program [NTP]
U.S. Food and Drug Administration [FDA]
Acetylcholinesterase (AChE) is the primary cholinesterase in the body that hydrolyzes a key neurotransmitter, acetylcholine. Inhibition of AChE activity can lead to neurotoxicity. Known inhibitors of AChE include organophosphorous pesticides (OP), chemical warfare agents, drugs, and various phytochemicals.
A homogenous cell-based assay using Amplitetrade mark Fluorimetric Acetylcholinesterase Assay Kit *Green Fluorescence* (AAT Bioquest, Sunnyvale, CA) was used to evaluate the chemicals in the Tox21 10K library that inhibit AChE activity. The assay uses Thiolite Green to quantify the thiocholine produced from the hydrolysis of acetylthiocholine by AChE from the SH-SY5Y cells. AChE can hydrolyze acetylthiocholine to create thiocholine. Thiolite Green is fluorescent when reacting with thiocholine. It has spectral properties similar to those of fluorescein. The fluorescence intensity of Thiolite Green is used to measure AChE activity. Its signal can be easily read by a fluorescence microplate reader at Ex/Em = 490/520 nm.
Tox21 Assay Protocol Summary:
For cell-based AChE assay, 2,000 SH-SY5Y cells in 4 uL/well were dispensed into black, clear-bottom 1536-well plates using a Multidrop Combi (Thermo Scientific) dispenser. The assay plates were incubated overnight at 37 C to allow cells to attach to the wells, followed by the transfer of 23 nL compound or DMSO (vehicle control) by a Pintool station (Wako Automation, CA). The plates were incubated for 30 min at 37 C and 5% CO2, followed by the addition of 4 uL of detection cocktail solution (ThioliteGreen, acetylthiocholine) into each well using Flying Reagent Dispenser (Beckman Coulter, CA) and then following 40 min incubation at room temperature. Fluorescent intensity (Ex/Em = 490/520 nm) was measured using an Envision plate reader (PerkinElmer, MA).
On the % scale 0 is the no-effect control and ±100 the full control effect.

Sequence of Acetylcholinesterase (Homo sapiens) (P22303 whole entry, looked up): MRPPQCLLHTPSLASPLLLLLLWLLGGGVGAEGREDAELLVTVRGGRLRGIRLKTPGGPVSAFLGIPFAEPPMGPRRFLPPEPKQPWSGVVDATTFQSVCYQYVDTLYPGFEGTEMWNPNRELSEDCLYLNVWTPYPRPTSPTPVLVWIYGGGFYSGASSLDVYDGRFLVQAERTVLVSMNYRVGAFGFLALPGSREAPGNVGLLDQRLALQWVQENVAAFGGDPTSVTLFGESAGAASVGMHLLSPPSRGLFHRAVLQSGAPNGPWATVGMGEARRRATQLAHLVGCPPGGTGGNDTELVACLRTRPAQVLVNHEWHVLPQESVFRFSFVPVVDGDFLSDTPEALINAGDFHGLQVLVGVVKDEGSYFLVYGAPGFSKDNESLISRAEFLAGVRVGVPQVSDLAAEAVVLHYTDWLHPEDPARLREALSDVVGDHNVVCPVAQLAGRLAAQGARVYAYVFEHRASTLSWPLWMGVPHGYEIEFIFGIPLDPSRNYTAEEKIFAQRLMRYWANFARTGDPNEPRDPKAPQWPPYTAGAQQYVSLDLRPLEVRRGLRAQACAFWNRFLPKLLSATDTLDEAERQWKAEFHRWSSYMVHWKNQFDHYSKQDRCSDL

Structure (SMILES)	Potency	activity change, negative = inhibition
OCC(CO)(CBr)CBr	inactive	–
CC(C)=CCC/C(C)=C/CC/C(C)=C/CO	–	-14% (inactive)
O=C(/C=C/c1ccccc1)OCCCc1ccccc1	–	-4.09% (inactive)
CC(C)(Oc1ccc(C2CC2(Cl)Cl)cc1)C(=O)O (stereo not given)	inactive	–
O=[N+]([O-])c1ccccc1Nc1ccccc1	–	-23.7% (inactive)
CC1=C(O)C(=O)OC1C (stereo not given)	–	1.48% (inactive)
O=C(Oc1ccccc1C(=O)O)c1ccccc1O	–	4.68% [at 53.7 µM] (inactive)
CC(C)=CCCC(C)CC(=O)O (stereo not given)	–	-1.41% (inactive)
C=C(C)C(=O)O	inactive	–
O=C(c1ccc(O)cc1)c1ccc(O)c(O)c1O	–	-10.1% (inactive)
CCn1ccnc1CC1COc2ccccc2O1 (stereo not given)	–	-1.37% [at 53.7 µM] (inactive)
O=S(=O)(O)CCO	–	0.162% (inactive)
NCCNCCO	–	-2.65% (inactive)
CCCCCCCCCCCSCC(=O)O	–	-16.5% (inactive)
NCCCCCC(=O)O	–	0% [at 53.7 µM] (inactive)
O=S(=O)(O)c1ccc(Cl)cc1	–	3.75% (inactive)
CC(O)(P(=O)(O)O)P(=O)(O)O	inactive	–
CC(C)(C)CC(C)(C)c1ccc(Nc2ccc(C(C)(C)CC(C)(C)C)cc2)cc1	–	-4.09% [at 10.5 µM] (inactive)
O=C(O)CC(C(=O)O)C(CC(=O)O)C(=O)O (stereo not given)	inactive	–
Cc1ncc(COP(=O)(O)O)c(C=O)c1O	–	17.2% [at 53.7 µM] (inactive)

Structure (SMILES)	Potency	activity change, negative = inhibition
c1cc(C(c2ccc(OCC3CO3)cc2)C(c2ccc(OCC3CO3)cc2)c2ccc(OCC3CO3)cc2)ccc1OCC1CO1 (stereo not given)	inactive	–
O=C(CCCCCCCCc1cccnc1)N1CCC(C=C(c2ccccc2)c2ccccc2)CC1	–	-0.627% (inactive)
Cc1ccc2nc(-c3ccc(N)cc3)sc2c1S(=O)(=O)O	–	6.38% [at 53.7 µM] (inactive)
CCCCOCCOCCOCCOCCO	–	2.47% (inactive)
O=C(O)CC(=O)C(=O)O	–	2.49% (inactive)
CCCCOC(=O)CCS	–	-2.03% (inactive)
C=C(C)C(=O)OCCOc1ccccc1	–	-0.235% (inactive)
OCCOCCOCCO	inactive	–
O=S(=O)(O)c1ccc2ccccc2c1	inactive	–
Nc1ccc(S(=O)(=O)O)cc1	–	-3.97% (inactive)
CC(=O)OC/C=C/c1ccccc1	–	-0.027% (inactive)
O=C1CCCCC1C1CCCCC1 (stereo not given)	–	1.39% (inactive)
O[C@@H]1CO[C@H]2[C@@H]1OC[C@@H]2O	–	6.07% [at 53.7 µM] (inactive)
CC(C)CCCCCCN	–	3.22% (inactive)
OCc1ccc(Cl)cc1Cl	inactive	–
CC1(C)O[C@H]2CC(=O)OC[C@]23[C@H]2CC[C@@]4(C)[C@H](c5ccoc5)OC(=O)[C@H]5O[C@]54[C@]2(C)C(=O)C[C@@H]13	–	1.37% [at 53.7 µM] (inactive)
CC(C)CCCC(=O)O	–	4.73% (inactive)
O=C(c1ccccc1)C(O)c1ccccc1 (stereo not given)	inactive	–
CC(=O)CCc1ccc(OC(C)=O)cc1	–	-0.357% (inactive)
CC(NN)c1ccccc1 (stereo not given)	–	0.294% [at 23.8 µM] (inactive)
